Structures can show the parent of a compound that is named as a salt.
Assays:
[1] = tested on: Danio rerio larvae Tg(actc1b:ZsGreen-LC3), 3 dpf; assay: LC3 puncta relative area vs vehicle, without NH4Cl (log2 fold change); higher = more autophagosomes; conditions: 10 µM; treatment time 16 h; NH4Cl: none
Description: (§1)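 Transgenic Tg(actc1b:ZsGreen-map1lc3) zebrafish larvae (2 dpf) were treated for 16 h with Tocris library compounds at 10 µM (n = 12 larvae per compound). Skeletal-muscle LC3 puncta area relative to body area was measured by high-content confocal imaging before and after 4 h of 100 mM NH4Cl (autophagic flux), normalised to vehicle (DMSO), and reported as log2 fold change.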

[2] = tested on: Danio rerio larvae Tg(actc1b:ZsGreen-LC3), 3 dpf; assay: LC3 puncta relative area vs vehicle, with NH4Cl (autophagic flux) (log2 fold change); higher = more autophagy; conditions: 10 µM; treatment time 16 h; NH4Cl: + 100 mM, 4 h
Description: as §1

| Compound | LC3 puncta (log2) [1] | LC3 puncta (log2) [2] |
| --- | --- | --- |
| CC(=O)N[C@@H](CC(=O)N[C@@H](CCC(=O)O)C(=O)O)C(=O)O [Spaglumic acid] | -0.106 | – |
| c1ccc(N2CCN(CCCOc3ccc4c(c3)OCO4)CC2)cc1 [BP 554 maleate] | – | 0.422 |

From the supplement of paper PMC12532568
